# In PubChem BioAssay (EPA / NIEHS):
# “And” between values parts separate entries of the source, which are not always exact repeats. Equal values may be shown once. Inconclusive results are not listed. The source holds several records for some structures; these can differ, active in one and inactive in another. The source made the active and inactive calls. Rule for the calls, unless noted: active = hit-call score of the fitted dose curve at least 0.9, where 1 is the maximum; inactive = score below 0.9.
# Tests used:
# [1] = read-out: Macrophage colony-stimulating factor (MCSF), CSF1 (gene 1435); test: BSK_IMphg_MCSF: BioMAP Diversity Plus: IMphg Assay for Macrophage colony-stimulating factor (MCSF) Biomarker Activity (AID 2284293); details: primary human endothelial cells with macrophages
# Outline: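 Co-culture of human venular endothelial cells and macrophages, 24 hours of chemical exposure. M-CSF quantified by ELISA, with parallel SRB total-protein staining for cytotoxicity; activity fitted relative to DMSO.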
# [2] = read-out: Interleukin-10 (IL10), IL10 (gene 3586); test: BSK_IMphg_IL10: BioMAP Diversity Plus: IMphg Assay for Interleukin-10 (IL10) Biomarker Activity (AID 2284294); details: primary human endothelial cells with macrophages
# Outline: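 Human venular endothelial cells cocultured with macrophages, dosed 24 h; IL-10 measured by ELISA, activity relative to DMSO. Cytotoxicity assessed in parallel cultures by sulforhodamine B total-protein staining.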
# [3] = BSK_IMphg_SRB.Mphg: Macrophage Viability Assessment in the BioMAP Diversity Plus: IMphg Assay (AID 2284295); details: primary human endothelial cells with macrophages
# Outline: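 Venular endothelial cells co-cultured with macrophages, read 24 h after dosing. Total protein measured by 0.1% SRB staining after 10% TCA fixation, absorbance at 560 nm. Fitted in positive direction against DMSO baseline.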
# [4] = read-out: Thrombomodulin, THBD (gene 7056); test: BSK_LPS_Thrombomodulin: BioMAP Diversity Plus: LPS Assay for Thrombomodulin Biomarker Activity (AID 2284296); details: primary human HUVEC with PBMC
# Outline: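 Human umbilical vein endothelial cells co-cultured with PBMC and stimulated with LPS; cell-surface thrombomodulin measured by ELISA 24 hours after compound. Gain or loss versus DMSO; cytotoxicity checked by SRB staining in parallel cultures.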
# CD69, CD69 (gene 969) = test: BSK_LPS_CD69: BioMAP Diversity Plus: LPS Assay for CD69 Biomarker Activity (AID 2284303); details: primary human HUVEC with PBMC
# Outline: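 Human umbilical vein endothelial cells co-cultured with PBMC under LPS stimulation, chemical exposure 24 h; cell-surface CD69 measured by ELISA and fitted in the positive direction versus DMSO.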
# [5] = CCTE_Mundy_HCI_iCellGluta_NOG_NeuriteLength: CCTE's Neurite Outgrowth Assay in iCellGluta cells for Neurite Length, Mundy Lab (AID 2284318; active = hit-call score of the fitted dose curve at least 0.9, where 1 is the maximum)
# Outline: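 Automated high-content imaging of betaIII-tubulin (Alexa Fluor-488) and Hoechst-stained cells gave neurite length, normalized to the DMSO baseline.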
# [6] = CCTE_Mundy_HCI_iCellGluta_NOG_NeuronCount: CCTE's Neurite Outgrowth Assay in iCellGluta cells for Neuron Count, Mundy Lab (AID 2284340; active = hit-call score of the fitted dose curve at least 0.9, where 1 is the maximum;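 note: cells fixed about 48 h after compound addition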)
# Outline: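 Neuron count read by automated high-content imaging of Hoechst 33342 and betaIII-tubulin/Alexa Fluor-488 labelling in human iPSC glutamatergic neurons. Activity fitted relative to DMSO.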
# [7] = Tanguay_ZF_120hpf_MO24: Oregon State University Tanguay Lab 24 Hour Post-fertilization zebrafish Assay for Mortality (AID 2284389)
# Outline: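 Dechorionated wild-type zebrafish embryos, 1 per well, statically exposed from 6 hpf at 28C, 0.64% DMSO final. Mortality scored as binary present/absent at 24 hpf by brightfield microscopy, relative to DMSO.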
# [8] = Tanguay_ZF_120hpf_CRAN: Oregon State University Tanguay Lab 120 Hour Post-fertilization zebrafish Assay for Craniofacial Malformation (AID 2284397)
# Outline: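 Dechorionated Tropical 5D wild-type zebrafish embryos, one per well, were statically exposed from 6 to 120 hpf at 28C in 0.64% DMSO, with 5uM trimethyltin chloride as positive control. Craniofacial malformation was scored present/absent by brightfield microscopy, relative to DMSO.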
# [9] = Tanguay_ZF_120hpf_AXIS: Oregon State University Tanguay Lab 120 Hour Post-fertilization zebrafish Assay for Axial Malformation (AID 2284398)
# Outline: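 Dechorionated 5D wild-type zebrafish embryos exposed statically, one per well, from 6 to 120 hpf at 28C, 0.64% DMSO. Axial malformation scored as present/absent by brightfield microscopy at 120 hpf; dead embryos not scored.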
# [10] = Tanguay_ZF_120hpf_MORT: Oregon State University Tanguay Lab 120 Hour Post-fertilization zebrafish Assay for Mortality (AID 2284399)
# Outline: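 Dechorionated wild-type Tropical 5D zebrafish embryos, one per well from 6 hpf, static exposure to 120 hpf at 28C in sealed dark plates, 0.64% DMSO final. Mortality scored as binary by brightfield at 24 and 120 hpf.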
# [11] = Tanguay_ZF_120hpf_EDEM: Oregon State University Tanguay Lab 120 Hour Post-fertilization zebrafish Assay for Edema Malformation (AID 2284400)
# Outline: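 Dechorionated Tropical 5D wild-type embryos, one per well, statically exposed from 6 to 120 hpf at 28C in 0.64% DMSO. Edema scored present/absent by brightfield microscopy at 120 hpf; dead embryos not scored; fit versus DMSO.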
# [12] = Tanguay_ZF_120hpf_ANY: Oregon State University Tanguay Lab 120 Hour Post-fertilization zebrafish Assay for Any Mortality and Malformation (AID 2284404)
# Outline: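 Dechorionated Tropical 5D wild-type embryos, one per well from 6 hpf, static exposure in sealed, dark plates at 28C until 120 hpf, 0.64% DMSO final. Brightfield scoring of mortality and malformations as binary presence/absence, pooling 13 morphology endpoints.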
# [13] = CCTE_Padilla_ZF_Score.Craniofacial: CCTE's 144 Hour Post-fertilization zebrafish Assay Score for Craniofacial Malformation, Padilla Lab (AID 2284405)
# Outline: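 Wild-type zebrafish embryos (with chorions), one per well in 10% Hanks', were dosed at 6–8 hpf in sealed plates and kept at 26C. They were rinsed at 5 dpf. At 6 dpf two blinded assessors scored craniofacial malformations by brightfield stereomicroscopy.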
# TTR (gene 7276) = test: CCTE_GLTED_hTTR_0.5uM: CCTE's human Transthyretin (hTTR) Inhibition Assay, with 0.5uM TTR, Great Lakes Toxicology and Ecology Division (GLTED) Lab (AID 2284320)
# Outline: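 Cell-free displacement assay in which human TTR at 0.5 uM was incubated with test chemical for 2 h. Displacement of the ANSA probe was read by fluorescence at 380 nm excitation/475 nm emission. Loss of signal was fitted in the positive direction versus DMSO.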
# SERPINA7 (gene 6906) = test: CCTE_GLTED_hTBG: CCTE's human Thyroxine-binding Globulin (TBG) Inhibition Assay, Great Lakes Toxicology and Ecology Division (GLTED) Lab (AID 2284343; active = hit-call score of the fitted dose curve at least 0.9, where 1 is the maximum;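 note: active chemicals lower fluorescence versus DMSO baseline by displacing probe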)
# Outline: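 Human TBG incubated 2 h with test chemical; displacement of ANSA probe read by fluorescence, 380 nm excitation/475 nm emission. Loss of signal relative to DMSO.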
compound,measurement,setting,value
CCN(CCO)S(=O)(=O)C(F)(F)C(F)(F)C(F)(F)C(F)(F)C(F)(F)C(F)(F)C(F)(F)C(F)(F)F,outcome,[1],inactive
same,outcome,[2],inactive
same,AC50,[3],44.2 µM (active)
same,outcome,[3],inactive
same,AC50,[4],16.6 µM (active) and 13.5 µM (active)
same,AC50,"CD69, CD69 (gene 969)",8.1 µM (active) and 7.79 µM (active)
same,outcome,[5],inactive
same,outcome,[6],inactive
same,outcome,[7],inactive
same,outcome,[8],inactive
same,outcome,[9],inactive
same,outcome,[10],inactive
same,outcome,[11],inactive
same,outcome,[12],inactive
same,outcome,[13],inactive
C=CC(=O)OCC(F)(F)C(F)(F)C(F)(F)C(F)(F)C(F)(F)C(F)(F)C(F)(F)C(F)F,outcome,[1],inactive
same,outcome,[2],inactive
same,AC50,[3],7.9 µM (active)
same,outcome,[3],inactive
same,AC50,[4],26.9 µM (active)
same,outcome,[4],inactive
same,AC50,"CD69, CD69 (gene 969)",23.2 µM (active)
same,outcome,"CD69, CD69 (gene 969)",inactive
same,AC50,TTR (gene 7276),1.84 µM (active)
same,outcome,[7],inactive
same,outcome,[8],inactive
same,outcome,[9],inactive
same,outcome,[10],inactive
same,outcome,[11],inactive
same,outcome,[12],inactive
same,outcome,[13],inactive
FC(F)(F)C(F)(F)C(F)(F)C(F)(F)C(F)(F)C(F)(F)CC[Si](Cl)(Cl)Cl,outcome,[1],inactive
same,outcome,[2],inactive
same,AC50,[3],0.0514 µM (active)
same,outcome,[3],inactive
same,outcome,[4],inactive
same,outcome,"CD69, CD69 (gene 969)",inactive
same,outcome,[7],inactive
same,outcome,[8],inactive
same,outcome,[9],inactive
same,outcome,[10],inactive
same,outcome,[11],inactive
same,outcome,[12],inactive
CNS(=O)(=O)C(F)(F)C(F)(F)C(F)(F)C(F)(F)C(F)(F)C(F)(F)C(F)(F)C(F)(F)F,outcome,[1],inactive
same,AC50,[2],17.9 µM (active)
same,outcome,[2],inactive
same,outcome,[3],inactive
same,outcome,[4],inactive
same,outcome,"CD69, CD69 (gene 969)",inactive
same,AC50,TTR (gene 7276),1.34 µM (active)
same,outcome,[7],inactive
same,outcome,[8],inactive
same,outcome,[9],inactive
same,AC50,[10],56.9 µM (active)
same,AC50,[11],47.8 µM (active)
same,AC50,[12],55.5 µM (active)
same,AC50,[13],85.1 µM (active)
O=C(O)C(F)(F)C(F)(F)C(F)(F)OC(F)(F)F,outcome,[1],inactive
same,outcome,[2],inactive
same,outcome,[3],inactive
same,outcome,[4],inactive
same,outcome,"CD69, CD69 (gene 969)",inactive
same,outcome,[5],inactive
same,AC50,TTR (gene 7276),4.54 µM (active)
same,outcome,[6],inactive
same,outcome,[7],inactive
same,outcome,[8],inactive
same,outcome,[9],inactive
same,outcome,[10],inactive
same,outcome,[11],inactive
same,outcome,[12],inactive
same,outcome,[13],inactive
OCC(F)(F)C(F)(F)C(F)(F)C(F)(F)C(F)(F)C(F)(F)CO,outcome,[1],inactive
same,AC50,[2],3.34 µM (active) and 5.58 µM (active)
same,outcome,[3],inactive
same,outcome,[4],inactive
same,outcome,"CD69, CD69 (gene 969)",inactive
same,AC50,TTR (gene 7276),11.2 µM (active)
same,outcome,[7],inactive
same,outcome,[8],inactive
same,outcome,[9],inactive
same,outcome,[10],inactive
same,outcome,[11],inactive
same,outcome,[12],inactive
same,AC50,[13],80.4 µM (active)
O=C(O)C(F)(F)C(F)(F)C(F)(F)C(F)(F)C(F)(F)C(F)(F)C(F)F,outcome,[1],inactive
same,outcome,[2],inactive
same,outcome,[3],inactive
same,outcome,[4],inactive
same,outcome,"CD69, CD69 (gene 969)",inactive
same,AC50,TTR (gene 7276),0.275 µM (active)
same,AC50,SERPINA7 (gene 6906),26.5 µM (active)
same,outcome,[13],inactive
NC(=O)C(F)(F)C(F)(F)C(F)(F)C(F)(F)C(F)(F)C(F)(F)C(F)(F)F,outcome,[1],inactive
same,outcome,[2],inactive
same,outcome,[3],inactive
same,outcome,[4],inactive
same,outcome,"CD69, CD69 (gene 969)",inactive
same,outcome,[5],inactive
same,AC50,TTR (gene 7276),5.65 µM (active)
same,outcome,[6],inactive
same,AC50,[7],52.7 µM (active)
same,outcome,[8],inactive
same,outcome,[9],inactive
same,AC50,[10],41.3 µM (active)
same,outcome,[11],inactive
same,AC50,[12],43.4 µM (active)
same,outcome,[13],inactive
FC(F)(F)C(F)(F)C(F)(F)C(F)(F)C(F)(F)C(F)(F)C(F)(F)CCI,outcome,[1],inactive
same,outcome,[2],inactive
same,outcome,[3],inactive
same,outcome,[4],inactive
same,outcome,"CD69, CD69 (gene 969)",inactive
same,AC50,TTR (gene 7276),22.5 µM (active)
same,outcome,[7],inactive
same,outcome,[8],inactive
same,outcome,[9],inactive
same,outcome,[10],inactive
same,outcome,[11],inactive
same,outcome,[12],inactive
same,outcome,[13],inactive
OCC(F)(F)C(F)(F)C(F)(F)C(F)(F)C(F)(F)C(F)(F)C(F)(F)C(F)(F)CO,AC50,[1],39.7 µM (active)
same,outcome,[1],inactive
same,AC50,[2],21.5 µM (active) and 42.7 µM (active)
same,AC50,[3],46 µM (active) and 39.8 µM (active)
same,outcome,[4],inactive
same,outcome,"CD69, CD69 (gene 969)",inactive
same,AC50,TTR (gene 7276),2.78 µM (active)
same,AC50,[7],72.8 µM (active)
same,outcome,[8],inactive
same,outcome,[9],inactive
same,AC50,[10],19.6 µM (active)
same,outcome,[11],inactive
same,AC50,[12],16.7 µM (active)
same,outcome,[13],inactive
OCC(O)CC(F)(F)C(F)(F)C(F)(F)C(F)(F)F (stereo not drawn),outcome,[1],inactive
same,outcome,[2],inactive
same,outcome,[3],inactive
same,outcome,[4],inactive
same,AC50,"CD69, CD69 (gene 969)",0.22 µM (active)
same,outcome,"CD69, CD69 (gene 969)",inactive
same,outcome,[7],inactive
same,outcome,[8],inactive
same,outcome,[9],inactive
same,outcome,[10],inactive
same,outcome,[11],inactive
same,outcome,[12],inactive
same,outcome,[13],inactive
